Test results from PubChem BioAssay (NCATS).
Results filed as inconclusive are left out. Active and inactive are the calls of the source. The call rests on the fitted dose curve; in most records, active means well fitted curve in the direction sought with a large enough effect; inconclusive means small, poorly fitted or top-dose-only effect, or another doubt; inactive means no such curve, though single readings can be large; an effect the other way counts as inactive or inconclusive.

Key:
[1] = qHTS for Activators of p53 Stress Response Pathway screened against the NCATS CANVASS Library (AID 1347388); conditions: p53RE-bla HCT-116, beta-lactamase reporter, 16 h; series mostly up to 46.1 µM
Description: (§1) Natural products and their derivatives continue to be wellsprings of nascent therapeutic potential. However, many laboratories have limited resources for biological evaluation, leaving their previously isolated or synthesized compounds largely or completely untested. To address this issue, the Canvass library of natural products was assembled (https://tripod.nih.gov/canvass), in collaboration with academic and industry researchers, for quantitative high-throughput screening (qHTS) across a diverse set of cell-based and biochemical assays. […] The library was formatted into 1536-well plates and evaluated in 50 qHTS (in an 11-pnt concentration series) bioassays with broad scope of disease-relevant mechanisms. The resulting data set from 50 different assays was then systematically analyzed to identify overall trends and specific natural products with interesting biological activities. […] The activation of the report gene under culture conditions can be detected by fluorescence intensity. […]
p53-screen protocol: 1. […] The fluorescence readout was obtained using the EnVision microplate reader (PerkinElmer) equipped with a 405 nm excitation and 460 nm and 530 nm emission filters. The ratio of 460 nm / 530 nm readout was calculated and used for data analysis. […]

[2] = qHTS assay for small molecule disruptors of mitochondrial membrane potential screened against the NCATS CANVASS Library (AID 1347389); conditions: HepG2 mitochondrial membrane potential, m-MPI red/green ratio, 1.5 h; series mostly up to 46.1 µM; further: nearly all actives have a fitted effect of over 60% in size
Description: as §1, with “In response to mitochondrial depolarization,” for “The activation of”, “red-to-green” for “report gene under culture conditions can be detected by”, “ratio decreases.” for “intensity.”
Mitochondrial membrane potential protocol: 2,000 HepG2 cells in 5 uL/well were dispensed into black, clear-bottom 1536-well plates using a Multidrop Combi (Thermo Scientific) dispenser. […] Fluorescence intensity (490nm excitation and 535nm emission for monomers; and 540nm excitation and 590nm emissions for aggregates) was measured using an Envision plate reader.

[3] = Secretion counterscreen for inhibitors of the SERCaMP assay screened against the NCATS CANVASS Library (AID 1347390); conditions: SH-SY5Y constitutive GLuc secretion, luminescence, 20 h; series mostly up to 76.6 µM;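 further: light from luciferase secreted into medium read as a measure of general secretion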
Description: Natural products and their derivatives continue to be wellsprings of nascent therapeutic potential. However, many laboratories have limited resources for biological evaluation, leaving their previously isolated or synthesized compounds largely or completely untested. To address this issue, the Canvass library of natural products was assembled (https://tripod.nih.gov/canvass), in collaboration with academic and industry researchers, for quantitative high-throughput screening (qHTS) across a diverse set of cell-based and biochemical assays. The pure (>85% purity by liquid chromatography/mass spectrometry [LC/MS]) Canvass library of 346 natural products were submitted by 45 academic laboratories and companies around the world. We collected pure natural products to circumvent deconvolution and structure elucidation due to time and resource limitations. The library was formatted into 1536-well plates and evaluated in 50 qHTS (in an 11-pnt concentration series) bioassays with broad scope of disease-relevant mechanisms. The resulting data set from 50 different assays was then systematically analyzed to identify overall trends and specific natural products with interesting biological activities. […]
SERCaMP secretion assay protocol: 1. […] Luminescence signal was obtained via the ViewLux plate reader (Perkin Elmer) using the clear emission filter and 1x binning, 5 seconds exposure settings.

[4] = qHTS for activators of Nrf2/ARE signaling pathway screened against the NCATS CANVASS Library (AID 1347391); conditions: ARE-bla HepG2, beta-lactamase reporter, 16 h; series mostly up to 46.1 µM; further: nearly all actives have a fitted effect of over 60% in size
Procedure, shortened: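 HepG2 ARE-bla; cpd 11-pt qHTS, 16 h 37C/5% CO2; CCF4 substrate 2 h RT; read ex 405 / em 460 + 530 nm. Viability by CellTiter-Glo luminescence, 30 min RT.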

[5] = qHTS for activators of dead-cell proteases activity screened against the NCATS CANVASS Library (AID 1347392); conditions: HepG2 cytotoxicity, dead-cell protease luminescence, 5 h; series mostly up to 46.1 µM;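 further: luminescence from protease leaking out of membrane-damaged cells cleaving impermeant substrate; rising signal means more cytotoxicity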
Procedure, shortened: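 HepG2, 2000 cells/well, 18 h attach; cpd 11-pt, 5 h 37C 5% CO2; CytoTox-Glo (AAF-aminoluciferin) 15 min RT; luminescence read.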

[6] = qHTS for inhibitors of ER calcium dysfunction: SERCaMP assay screened against the NCATS CANVASS Library (AID 1347393); conditions: SH-SY5Y GLuc-SERCaMP secretion, thapsigargin, luminescence; series mostly up to 76.6 µM;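 further: lower secreted reporter signal means inhibitor of ER calcium depletion; nearly all actives have a fitted effect of over 40% in size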
Procedure, shortened: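 SH-SY5Y GLuc-SERCaMP, 1000 cells/well, 4 h attach; cpd 16 h, 37C/5% CO2; thapsigargin (added as 6x 600 nM) 4 h; coelenterazine; luminescence. Reduced reporter release = ER Ca stabilization.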

[7] = Vero-766 cells viability qHTS against the NCATS CANVASS Library: Counterscreen for Zika virus inhibition assay (AID 1347394); conditions: Vero 766 viability, CellTiter-Glo luminescence, 72 h; series mostly up to 46.1 µM; further: nearly all actives have a fitted effect of over 60% in size
Procedure, shortened: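 This cytotoxicity counterscreen uses African green monkey Vero 766 cells in the absence of Zika virus. Compounds are incubated with cells for 72 h, and ATP-based luminescence reports viability.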

[8] = qHTS for inhibitors of Wild type Zika virus screened against the NCATS CANVASS Library (AID 1347396); conditions: Vero cells, Zika virus CPE, CellTiter-Glo, 72 h; series mostly up to 45.9 µM;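 further: ATP luminescence of surviving cells so rescue from viral cell killing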
Description: Natural products and their derivatives continue to be wellsprings of nascent therapeutic potential. However, many laboratories have limited resources for biological evaluation, leaving their previously isolated or synthesized compounds largely or completely untested. To address this issue, the Canvass library of natural products was assembled (https://tripod.nih.gov/canvass), in collaboration with academic and industry researchers, for quantitative high-throughput screening (qHTS) across a diverse set of cell-based and biochemical assays. […] The library was formatted into 1536-well plates and evaluated in 50 qHTS (in an 11-pnt concentration series) bioassays with broad scope of disease-relevant mechanisms. The resulting data set from 50 different assays was then systematically analyzed to identify overall trends and specific natural products with interesting biological activities. […]
Zika virus infection assay protocol: 1. […] In a biosafety cabinet, the desired MOI Zika virus was calculated and 2 uL of 2.5x Zika virus was dispensed into columns 1, 2 and 5 - 48 using the Multidrop Combi dispenser. […] Luminescence signal was obtained via the ViewLux plate reader (Perkin Elmer) using the clear emission filter and 1x binning, 2 seconds exposure settings.

[9] = Viability qHTS for inhibitors of the SERCaMP assay screened against the NCATS CANVASS Library (AID 1347400); conditions: SH-SY5Y SERCaMP cells viability, CellTiter-Glo, 48 h; series mostly up to 92.2 µM; further: nearly all actives have a fitted effect of over 70% in size
Procedure, shortened: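 CellTiter-Glo luminescence readout after 48 h compound exposure (11-pnt qHTS series) of SH-SY5Y-GLuc SERCaMP MJH297 cells seeded at 1000 cells/well; bortezomib positive control.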

[10] = Redox Reaction Profiling qHTS: Assay Interference Panel against the NCATS CANVASS Library (AID 1347401); conditions: resazurin-DTT redox cycling, fluorescence, 15 min; series mostly up to 57.1 µM
Procedure, shortened: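 Fluorescence read-out (525 nm excitation, 598 nm emission) at time zero and after 15 min in the dark tracked resorufin formation. Mix: 5 uM resazurin, 200 uM DTT, HEPES pH 7.3 buffer with NaCl.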

Measured: outcome

COc1ccc2[nH]cc(CCNC(C)=O)c2c1
inactive: [1] | [2] | [3] | [4] | [5] | [6] | [7] | [8] | [9] | [10]
